According to PubChem BioAssay (NCI):
Compounds without any hit were thinned out: in the full panel of roughly 83,000, 20% have a hit.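 Cells were grown in 96-well plates and exposed to the test compound at a single concentration for 48 hours; results are reported as percent growth, with values below 10 considered active.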 A number with no mark means an inactive call. Activity calls are given as the source filed them.

What was measured:
Test in all cases: NCI-60 one-dose screen, 48 h (100 = growth as untreated, 0 = no growth, -100 = all killed)
Details in all cases: 10 µM unless noted
[1] = tested on: SR leukemia
[2] = tested on: RPMI-8226 leukemia
[3] = tested on: OVCAR-8 ovarian
[4] = tested on: OVCAR-5 ovarian
[5] = tested on: OVCAR-4 ovarian
[6] = tested on: SK-OV-3 ovarian
[7] = tested on: IGROV1 ovarian
[8] = tested on: OVCAR-3 ovarian
[9] = tested on: HS 578T breast
[10] = tested on: NCI/ADR-RES ovarian
[11] = tested on: T-47D breast
[12] = tested on: BT-549 breast
[13] = tested on: MDA-MB-435 melanoma
[14] = tested on: SW-620 colon
[15] = tested on: MCF7 breast
[16] = tested on: HCT-116 colon
[17] = tested on: HCC-2998 colon
[18] = tested on: KM12 colon

| Compound | growth [1] | growth [2] | growth [3] | growth [4] | growth [5] | growth [6] | growth [7] | growth [8] | growth [9] | growth [10] | growth [11] | growth [12] | growth [13] | growth [14] | growth [15] | growth [16] | growth [17] | growth [18] |
| --- | --- | --- | --- | --- | --- | --- | --- | --- | --- | --- | --- | --- | --- | --- | --- | --- | --- | --- |
| Cc1ccc(/C=N/NC(N)=S)s1 | 97.3% | 100% | 107% | 104% | 110% | 111% | 113% | 105% | 106% | 109% | 100% | 113% | 106% | 107% | 100% | 99.5% | 113% | 107% |
| CC(=O)/C(C)=N\OC(=O)Nc1ccccc1 | 106% | 102% | 106% | 93.1% | 97.7% | 90.3% | 103% | 104% | 107% | 101% | 94.4% | 101% | 103% | 107% | 93.5% | 102% | 94.7% | 101% |
| C=C1C(=O)C2CCC1C2 (stereo not given) | 96.7% | 106% | 109% | 101% | 111% | 105% | 111% | 95.2% | 73.7% | 105% | 98.7% | 93% | 105% | 101% | 109% | 105% | 97% | – |
| NC(=O)c1cc2c3ccccc3ccn2c1-c1ccccc1 | -22.3% (active) | 7.04% (active) | 8.3% (active) | 33.5% | 43.2% | 12.7% | 20.2% | -20.6% (active) | 70.3% | -12% (active) | 88.7% | 25.5% | -13.5% (active) | 33.7% | 10.3% | -32.6% (active) | -6.31% (active) | 4.03% (active) |
| C/C(O)=C(/C=N\C(=S)Nc1ccc(S(=O)(=O)Nc2nccs2)cc1)C(=O)Nc1ccccc1C | 79.1% | 86.3% | 87.7% | 103% | 98.7% | 100% | 106% | 97% | 84.1% | 105% | 90.2% | 99.2% | 109% | 95.6% | 101% | 94.7% | 109% | 96.8% |
| CC1(C)OC(=O)CC1=O | 89% | 93.4% | 97.4% | 101% | 106% | 91.6% | 107% | 113% | 96.6% | 105% | 82% | 98.1% | 104% | 100% | 99.3% | 103% | 100% | 102% |
| O=C(NCCc1ccccc1)/C(=C\c1ccc(Cl)cc1Cl)NC(=O)c1ccccc1 | 87.6% | 92% | 95.3% | 101% | 98.7% | 97.6% | 96.3% | 94.1% | 96.4% | 91.8% | 98.1% | 104% | 96.6% | 95.7% | 91.9% | 99.7% | 113% | – |
| CN(C)c1ccc(O)c2c1CC1CC3C(N(C)C)C(=O)C(C(N)=O)=C(O)C3(O)C(=O)C1=C2O (stereo not given) | 24.1% | 20.6% | 38.3% | 63.4% | 57.8% | 45.2% | 38.4% | 46.6% | 48.9% | 66.7% | 50.5% | 29.2% | 44.8% | 47.8% | 53.4% | 34.1% | 49.7% | – |
| CC1CN(CCO)CC(C)O1 (stereo not given) | 103% | 111% | 107% | 93.1% | 99.7% | 96.9% | 103% | 106% | 74.4% | 106% | 93% | 108% | 102% | 102% | 109% | 112% | 119% | 101% |
| CCOC(=O)c1c(C)[nH]c(C)c1C=O | 84.4% | 89.7% | 94.5% | 96.4% | 107% | 94% | 103% | 112% | 98.9% | 107% | 82% | 95.8% | 105% | 97.9% | 89.1% | 101% | 92.9% | – |
| CC(c1ccccc1)N(C)C (stereo not given) | 67.3% | 155% | 117% | 92.8% | 77.3% | 103% | 152% | 120% | 153% | 105% | 112% | 101% | 119% | 117% | 99.5% | 93.8% | 113% | 101% |
| O=S(=O)(OCCOS(=O)(=O)c1ccccc1)c1ccccc1 | 93.7% | 100% | 97% | 111% | 101% | 96.3% | 105% | 94.3% | 108% | 95.5% | 105% | 86.4% | 107% | 102% | 88% | 87.4% | 72.8% | 101% |
| CCC(/C=C\C(C)=O)CC | 101% | 97.6% | 103% | 104% | 86.5% | 110% | 115% | 122% | 102% | 105% | 101% | 103% | 100% | 99% | 105% | 97.3% | 106% | 105% |
| CCOc1ccc(C(=O)NCC(C)C)cc1 | 102% | 105% | 105% | 105% | 97.2% | 99.7% | 110% | 109% | 107% | 111% | 89.1% | 98.3% | 96.8% | 91.7% | 93.5% | 101% | 114% | 101% |
| CCN1CCCC(N2c3ccccc3Sc3ccccc32)C1 (stereo not given) | 96.3% | 95.5% | 102% | 106% | 97.9% | 111% | 91.3% | 98.5% | 99.6% | 99.7% | 95.6% | 116% | 109% | 105% | 105% | 90.3% | 103% | 102% |
| O=c1nc(Nc2cccc(Cl)c2)oc2cc(Cl)oc(=O)c12 | 2.45% (active) | 26.8% | 62.9% | 88% | 89.9% | 98.4% | 12.4% | 51.6% | 62.3% | 89% | 61.6% | 91.2% | 85.8% | 74.1% | 53.8% | 55.1% | 96.2% | 81.7% |
| c1ccc2c(NCCCN3CCN(CCCNc4c5ccccc5nc5ccccc45)CC3)c3ccccc3nc2c1 | -3.4% [100 µM] (active) | -9.92% [100 µM] (active) | -37.8% [100 µM] (active) | -31.3% [100 µM] (active) | -48.8% [100 µM] (active) | -28.4% [100 µM] (active) | -31.6% [100 µM] (active) | -34.4% [100 µM] (active) | -19.1% [100 µM] (active) | 35.7% [100 µM] | -7.72% [100 µM] (active) | -61.4% [100 µM] (active) | -88.4% [100 µM] (active) | -22.7% [100 µM] (active) | -56.5% [100 µM] (active) | -49.6% [100 µM] (active) | -76.6% [100 µM] (active) | -14.9% [100 µM] (active) |
| O=C(NCc1ccco1)Nc1cccc2c(NC(=O)NCc3ccco3)cccc12 | 69.4% [100 µM] | 33.9% [100 µM] | -73.4% [100 µM] (active) | 66.4% [100 µM] | 92.3% [100 µM] | 111% [100 µM] | 66.3% [100 µM] | 97.5% [100 µM] | 88.2% [100 µM] | 103% [100 µM] | 69.2% [100 µM] | 57.1% [100 µM] | 40% [100 µM] | 23.1% [100 µM] | 60.1% [100 µM] | 15% [100 µM] | 74.5% [100 µM] | 61.1% [100 µM] |
